Assay [1] is described as follows: inhibitors of TNFa-induced NFkB p65 translocation, primary screen, imaging, HUVEC, MLSMR starter and 10KST1 sets (AID 438;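 active = inhibition above 20% together with a positive visual image hit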;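 note: compound added about 3h40 before a 20 min TNFalpha stimulation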;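 for inhibition: signal is the nuclear over cytoplasmic p65 intensity ratio per well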). The settings on record: HUVEC TNFa-induced p65 nuclear translocation; cell count: measured here: nuclei count (cytotoxicity indicator), at 2.08 µM; inhibition: at 2 µM, stronger effect = higher value, 0% TNFa-plus-vehicle, 100% no-TNFa wells.
Assay [2] in a line: reduction of polyQ htt aggregates in cells – imaging, exon1htt(103Q)mCFP cells, high-content imaging, primary screen (AID 483;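 active = visual image review flags a hit and inhibition of aggregation exceeds 20%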;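 note: compound exposure lasted 3 days before fixation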;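 for nuclei count: percent of the per-plate median nuclei count of sample wells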). Conditions: exon1htt(103Q)mCFP cell line, aggregate imaging, at 2 µM; inhibition of aggregation: stronger effect = higher value; nuclei count: measured here: cell count, toxicity.
A short description of assay [3]: endothelial E-selectin expression blockers – imaging, HUVEC, immunofluorescence, MLSMR starter and 10KST1 sets, primary screen (AID 487;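 active = visually confirmed hit in the image check and inhibition above 20%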;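 for inhibition: signal is fraction of cell area covered by stained E-selectin grains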;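 for nuclei count: 100% = median nuclei count of all wells on the same plate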). The settings on record: HUVEC TNFalpha-induced E-selectin immunofluorescence imaging, at 2 µM; inhibition: stronger effect = higher value; nuclei count: measured here: cell number, toxicity.
Assay [4] in a line: Primary imaging screen for DUSP6 inhibitors that restore phospho-Erk in transfected HeLa cells, chemical complementation (AID 609;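 active = compounds giving at least 50% inhibition in the cell-based MKP-3 phosphatase rescue imaging test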;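 for inhibition: phospho-Erk level distribution per well compared with pooled transfected vehicle control wells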). Conditions: HeLa MKP-3 transfected, phospho-Erk imaging KS statistic, at 10 µM, cells stimulated with TPA for 15 min.
The target in assay [5] is Dual specificity protein phosphatase 6 (Homo sapiens) (UniProt Q16828). Described as above. The settings on record: HeLa MKP-3 transfected, phospho-Erk imaging KS statistic; at 10 µM; stronger effect = higher value; cells stimulated with TPA for 15 min.
The target of assay [6] is Voltage-gated potassium channel subunit beta-2 (Rattus norvegicus) (UniProt P62483). The assay is described as follows: inhibitors of rat Kvbeta2 reductase activity – biochemical, NADPH fluorescence, primary screen (AID 622;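 active = fluorescence slope higher than the sample average by over 3 SD, cut at about -0.22 in these data, passing the limit was not always enough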;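 note: slope of raw intensity against log time taken from 70 to 1610 s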). The settings on record: recombinant KvBeta, 4-cyanobenzaldehyde reduction, at 10 µM, stronger effect = higher value.
Assay [7] shares this target. The assay is described as follows: enhancers of rat Kvbeta2 NADPH turnover – biochemical, NADPH fluorescence, primary screen (AID 623;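 active = NADPH fluorescence slope more negative than the mean of all samples by about 3 SD, 99.7% confidence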;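 note: fluorescence intensity change per second fitted from 20 to 320 s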). The settings on record: Recombinant KvBeta, NADPH fluorescence decrease slope, 10 min; at 10 µM; stronger effect = lower value.
Assay [8] deals with Alpha-2C adrenergic receptor (Homo sapiens) (UniProt P18825). Put plainly: compounds altering alpha2C-coupled GIRK flux – cell-based, HEK293 alpha2C/GIRK1/2, thallium flux, primary screen (AID 624;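 active = fluorescence slope after compound addition differing from the mean of all screened samples at 99.7% confidence, in either direction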;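 note: slope of fluorescence ratio to pre-addition baseline per second over 15 to 24 s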). Conditions: thallium flux BTC fluorescence, at 10 µM, actives lie on both sides.
A short description of assay [9]: inhibitors of larval lipid processing in zebrafish, primary screen, whole organism, PED6 fluorescence, gall bladder and intestine (AID 686;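 active = a full or partial loss of lipid-probe fluorescence in the fish gall bladder, intestine or both, judged by eye; inactive = no fluorescence loss, or compound toxic to the fish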;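 note: larvae 5 to 7 days old with five fish per well; signal comes from phospholipase A2 cleavage of quenched PED6 carried via bile; overnight exposure to compound and PED6 before scoring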). Conditions: Zebrafish larvae PED6 lipid processing, fluorescence scoring; screened at 20 µM (by protocol).
Assay [10] is described as follows: loss of swimming-algae plug formation – whole organism, Chlamydomonas reinhardtii, WT vs cilia-less mutant, absorbance, 96-well, primary screen (AID 463189).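 Note: 0% = wild type cc124 cells in DMSO and 100% = ciliumless bld1 mutant cells.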 The settings on record: Chlamydomonas reinhardtii gravitaxis, OD600 absorbance, 2 days; at 10 µM; stronger effect = higher value.
Assay [11] is described as follows: blockers of RIG-like receptor reporter activation – cell-based, Sendai virus stimulus, luciferase, 10K MLSCN set, TLR/RLR signaling modifier project, primary screen (AID 602276;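 active = inhibition at or above 50% at 10 µM; inactive = inhibition below 50%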;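 note: firefly luciferase from ISG56 promoter only with Renilla not read in this screen; 0% = Sendai virus plus DMSO and 100% = medium plus DMSO without virus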). Conditions: HEK293 RL24 IRF3 luciferase reporter, at 10 µM, stronger effect = higher value. (Reporter assays use an easily measured gene product as a stand-in for the process of interest.)
Assay [12] is described as follows: TLR3 IRF3 reporter activation blockers – cell-based, poly I:C stimulus, luciferase, 10K MLSCN set, primary screen (AID 602277;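 active = inhibition of the reporter signal at or above 50%; inactive = inhibition below 50%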). Conditions: HEK293-TLR3 RL24 IRF3 luciferase reporter, at 10 µM, stronger effect = higher value.
[13] abbreviates: measured here: cell density z-score.
The mark [14] stands for this setting: measured here: nuclear c-Myc green intensity z-score.
Setting [15] is: measured here: nuclear pErk red intensity z-score, stronger effect = higher value.

The structures appear in SMILES notation. “And” between values parts separate entries of the source, which are not always exact repeats. Equal values may be shown once. The source made the active and inactive calls.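 Rule for the calls, unless noted: active = inhibition at or above 50% relative to wild type and mutant plate controls; inactive = inhibition below 50%.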

For orientation: inhibition means the change of the read-out against control, counted positive when it falls.

Dual specificity protein phosphatase 6 (Homo sapiens), sequence (Q16828 whole entry, looked up): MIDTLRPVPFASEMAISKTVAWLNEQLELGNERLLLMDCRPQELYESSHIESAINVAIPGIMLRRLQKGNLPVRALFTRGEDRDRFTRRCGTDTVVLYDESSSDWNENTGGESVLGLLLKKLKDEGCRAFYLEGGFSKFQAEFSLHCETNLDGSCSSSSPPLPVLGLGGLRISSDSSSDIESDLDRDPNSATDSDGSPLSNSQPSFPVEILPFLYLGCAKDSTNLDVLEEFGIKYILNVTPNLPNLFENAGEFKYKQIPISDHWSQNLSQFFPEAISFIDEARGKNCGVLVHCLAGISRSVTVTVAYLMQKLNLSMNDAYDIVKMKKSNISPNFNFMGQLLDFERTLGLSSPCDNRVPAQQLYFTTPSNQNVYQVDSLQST
Voltage-gated potassium channel subunit beta-2 (Rattus norvegicus), sequence (P62483 whole entry, looked up): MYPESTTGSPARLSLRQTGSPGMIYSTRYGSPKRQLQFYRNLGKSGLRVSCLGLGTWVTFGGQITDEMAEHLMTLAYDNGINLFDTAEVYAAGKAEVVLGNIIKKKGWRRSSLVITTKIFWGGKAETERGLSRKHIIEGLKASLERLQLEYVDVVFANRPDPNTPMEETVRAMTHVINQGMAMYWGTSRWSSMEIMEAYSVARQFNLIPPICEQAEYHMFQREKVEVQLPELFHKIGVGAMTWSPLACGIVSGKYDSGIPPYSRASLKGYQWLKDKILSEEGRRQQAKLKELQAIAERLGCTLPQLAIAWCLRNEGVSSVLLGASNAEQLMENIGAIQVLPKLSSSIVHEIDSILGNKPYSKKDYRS
Alpha-2C adrenergic receptor (Homo sapiens), sequence (P18825 whole entry, looked up): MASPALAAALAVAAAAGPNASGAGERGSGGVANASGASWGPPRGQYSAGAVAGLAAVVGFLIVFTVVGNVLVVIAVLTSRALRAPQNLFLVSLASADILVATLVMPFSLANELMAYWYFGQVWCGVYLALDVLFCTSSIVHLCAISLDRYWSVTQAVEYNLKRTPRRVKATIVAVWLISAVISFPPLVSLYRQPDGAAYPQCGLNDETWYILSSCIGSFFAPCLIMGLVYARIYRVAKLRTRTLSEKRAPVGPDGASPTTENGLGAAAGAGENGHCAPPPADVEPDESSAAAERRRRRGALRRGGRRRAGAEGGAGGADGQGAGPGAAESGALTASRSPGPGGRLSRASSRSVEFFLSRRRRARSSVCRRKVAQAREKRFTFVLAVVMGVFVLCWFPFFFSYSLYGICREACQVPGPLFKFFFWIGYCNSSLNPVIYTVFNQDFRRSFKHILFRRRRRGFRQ

In the case of `CNCCCC1c2ccccc2C=Cc2ccccc21`, the cell count in [1] stood at 583. Further, the inhibition in assay [1] is -3.3% (inactive); in assay [3], -90.5% (inactive); in assay [5], -11.9% (inactive); in assay [10], 7.66% (inactive) and 11.9% (inactive); in assay [11] it was 18.5% (inactive); in assay [12] it was 41.3% (inactive). In addition, the inhibition of aggregation in assay [2] was 10.3% (inactive). Further, the nuclei count in assay [2] came out at 79.5%; in assay [3], 120%. For the same molecule, the z-score in assay [4] (setting [13]) turned out to be 0.8; in assay [4] (setting [14]), 0.418; in [4] (setting [15]), 3.14. Besides, the fluorescence slope in assay [6] was -0.496 (inactive). Moreover, in [7], the NADPH fluorescence slope was -5.9e-05 (inactive). Moreover, in [8], the slope was 0.00425 (inactive). In assay [9], the molecule was classed as inactive.
`CC(=O)OCC(=O)[C@H]1CC[C@H]2[C@@H]3CC=C4C[C@@H](O)CC[C@]4(C)[C@H]3CC[C@]12C`: in assay [1], the cell count was 586. For the same molecule, the inhibition in [1] was -9.5% (inactive); in [3], -22.1% (inactive); in assay [5] it was 17.3% (inactive); in [10], 35% (inactive); in assay [11] it was 9.44% (inactive); in assay [12], 25.1% (inactive). Moreover, the inhibition of aggregation in assay [2] is 16.5% (inactive). For the same molecule, the nuclei count in assay [2] was determined as 99.7%; in [3], 128%. Also, the z-score was 0.459 in assay [4] (setting [13]), 0.562 in assay [4] (setting [14]) and -0.353 in [4] (setting [15]). The fluorescence slope in [6] was -0.45 (inactive). In addition, in assay [7], the NADPH fluorescence slope is -6.8e-05 (inactive). For the same molecule, the slope in [8] is 0.00533 (inactive). Further, the call in [9] was inactive.
With `O=C(O)c1cc(O)c2c(c1)C(=O)c1cccc(O)c1C2=O`, in [1], the cell count stood at 610. The inhibition was -3% (inactive) in [1]; -98.1% (inactive) in [3]; 3.45% (inactive) in assay [5]; 2.72% (inactive) in assay [10]; 18% (inactive) in [11]; 42.8% (inactive) in assay [12]. The inhibition of aggregation in assay [2] was 26.7% (inactive). Also, the nuclei count in assay [2] turned out to be 100%; in assay [3], 128%. Also, the z-score in assay [4] (setting [13]) is 0.571; in assay [4] (setting [14]) it was -1.15; in assay [4] (setting [15]), 1.27. Moreover, in assay [6], the fluorescence slope is -0.417 (inactive). Further, the NADPH fluorescence slope in assay [7] was -1.3e-05 (inactive). In assay [8], the slope was -0.00744 (active). In [9], the outcome was inactive.
For `CN(CCO)CC(O)Cn1cnc2c1c(=O)n(C)c(=O)n2C` (stereo not given) (tested in a mixture with another compound), the cell count in [1] turned out to be 638. The inhibition in assay [1] is -0.3% (inactive); in assay [3] it was 6.8% (inactive); in assay [5] it was 10.2% (inactive); in assay [10], -10.3% (inactive); in assay [11], 3.79% (inactive); in assay [12], 33.4% (inactive). For the same molecule, the inhibition of aggregation in assay [2] is 1.1% (inactive). Further, the nuclei count in [2] came to 103%; in assay [3], 125%. Further, the z-score in assay [4] (setting [13]) stood at 0.569; in assay [4] (setting [14]), 0.0927; in assay [4] (setting [15]) it was 0.334. Also, the fluorescence slope in assay [6] is -0.511 (inactive). Further, the NADPH fluorescence slope in assay [7] is -6e-05 (inactive). For the same molecule, the slope in assay [8] was 0.00421 (inactive). Moreover, in assay [9], the call was inactive.
As for `O=C(O)c1cc2cc(F)ccc2[nH]1`, the cell count in [1] was determined as 552. Also, the inhibition is -0.9% (inactive) in assay [1]; -14.2% (inactive) in assay [3]; -5.24% (inactive) in assay [5]; -3.42% (inactive) and -23.2% (inactive) in assay [10]; 12.4% (inactive) in assay [11]; 46.1% (inactive) in assay [12]. For the same molecule, in [2], the inhibition of aggregation is -5.1% (inactive). Also, the nuclei count in [2] is 95.6%; in assay [3] it was 107%. For the same molecule, the figures for the z-score in [4] (setting [13]), in assay [4] (setting [14]) and in [4] (setting [15]) were 2.14, -1.93 and -0.0855, respectively. In addition, in [6], the fluorescence slope is -0.457 (inactive). In [7], the NADPH fluorescence slope was -3.2e-05 (inactive). The slope in [8] is 0.00488 (inactive). The outcome in [9] was inactive.

The values above are taken from PubChem BioAssay.
